# Literature values, collected in PubChem BioAssay AID977610.
# Among all 3,600 compounds or so, about 3,600 (100%) were called active. The limit is not given here; nearly all actives have Ki up to about 18000 µM. So high a share suggests a set chosen from earlier hits. The list shows a part of the results. Numbered stars: 1 amine (or outer) side, 2 acyl side, 3 side chain; on linkers, the order of the positions; unused ones are H or OH. Where a SMILES comes first, the peptide text is derived from it. Square brackets hold non-standard residues; d marks the D form. Residues, ends and D or L forms follow the SMILES beside them. Peptide text beside a SMILES is read from it. [ ]: non-standard residue; d: D form. X2 = O=C([C@H](Cc1ccc(O[P+](O)(O)O)cc1)N[*:1])[*:2]; Orn(CH(NH2)2) = NC(N)NCCC[C@H](N)C(=O)O
# Assay: PubChem AID 977610
# Settings: PDB protein-ligand complexes, literature Ki
compound,measurement,setting,value
C[C@@H]1N[C@@H](c2cn(-c3ccccc3)nn2)[C@H](O)[C@@H]1O,Ki,"protein: Alpha-L-fucosidase Fuc2970, PDB entry 4pee",0.0048 µM (active)
NCCCC[C@H](N[C@@H](CCc1ccccc1)C(=O)O)C(=O)N1CC=C[C@H]1C(=O)O,Ki,"protein: human somatic angiontensin-I converting enzyme N domain, PDB entry 2c6n",0.131 µM (active)
N[C@@H](CCc1cccnc1)[P+](O)(O)C[C@@H](Cc1ccccc1)C(=O)O,Ki,"protein: Aminopeptidase N, PDB entry 4qir",0.112 µM (active)
NCc1cccc(C[C@H](C[P+](O)(O)[C@@H](N)CCc2ccccc2)C(=O)O)c1,Ki,"protein: Aminopeptidase N, PDB entry 4quo",0.012 µM (active)
N[C@@H](CCc1ccccc1)[P+](O)(O)C[C@@H](Cc1ccccc1)C(O)O,Ki,"protein: Aminopeptidase N, PDB entry 4qme",0.302 µM (active)
NCc1ccc(C[C@H](C[P+](O)(O)[C@@H](N)CCc2ccccc2)C(=O)O)cc1,Ki,"protein: Aminopeptidase N, PDB entry 4qhp",0.009 µM (active)
Cc1ccc(-c2cnc([C@@H](O)CCCCCCc3ccccc3)o2)nc1,Ki,"protein: Fatty-acid amide hydrolase 1 (L192F, F194Y, A377T, S435N, I491V, V495M mutation), PDB entry 4j5p",0.012 µM (active)
O=C(O)c1cccc(-c2cnc([C@@H](O)CCc3ccc(-c4ccccc4)cc3)o2)n1,Ki,"protein: Humanized Variant of Fatty Acid Amide Hydrolase (L192F, F194Y, A377T, S435N, I491V, V495M), PDB entry 3k83",0.022 µM (active)
O=C(O)c1cccc(-c2cnc([C@@H](O)CCCCCCc3ccccc3)o2)n1,Ki,"protein: Humanized Variant of Fatty Acid Amide Hydrolase (L192F, F194Y, A377T, S435N, I491V, V495M), PDB entry 3k7f",0.02 µM (active)
O=C1CC(NC(=O)c2c(Cl)cccc2Cl)=CC=N1,Ki,"protein: Non-receptor tyrosine-protein kinase TYK2 (D1023N mutation), PDB entry 4gfo",0.24 µM (active)
same,Ki,"protein: Tyrosine-protein kinase JAK2, PDB entry 4gfm",0.06 µM (active)
CC(=O)N[C@@H](CCCNC(N)N)C(=O)N[C@@H](Cc1c[nH]c2ccccc12)C(=O)N[C@H]1CCCCCCCNC(=O)[C@@H]2CCCN2C(=O)[C@H](CCCNC(N)N)NC(=O)[C@H](C)NC(=O)[C@@H]2CCCN2C(=O)[C@H](Cc2ccccc2)NC1=O,Ki,"protein: Menin, PDB entry 4i80",0.0238 µM (active)
Oc1ccc(Br)cc1/C=C/S(O)(O)O,Ki,"protein: CARBONIC ANHYDRASE 2, PDB entry 4bcw",100 µM (active)
CC(C)C[C@@H](N)[C@H](O)C(=O)N[C@H](C(=O)N[C@H](C(=O)N[C@@H](CC(=O)O)C(=O)O)C(C)C)C(C)C,Ki,"protein: Glutamyl aminopeptidase, PDB entry 4kx8",0.074 µM (active)
O=[N+]([O-])c1ccc2n[nH]nc2c1,Ki,"protein: KEMP ELIMINASE HG3.17 (V6I, Q37K, K50Q, G82A, M84C, S89N, Q90F, T105I, A125T, T142N, T208M, S265T, F267M, W275A, R276F,, PDB entry 4bs0",2 µM (active)
CSCC[C@H](NC(=O)[C@H](CO)NC(=O)[C@H](CCC(N)=O)NC(=O)[C@H](CCCN=C(N)N)NC(=O)[C@H](CS)NC(=O)[C@@H](N)[C@@H](C)O)C(=O)N[C@@H](CS)C(=O)N[C@H](C(=O)N[C@@H](C)C(=O)N[C@@H](CCCN=C(N)N)C(=O)O)[C@@H](C)O (tested in a mixture with another compound) (H-TCRQSMCTAR-OH),Ki,"protein: urokinase-type plasminogen activator (uPA), PDB entry 4mnv",11.6 µM (active)
H-SRWQTSII-OH,Ki,"protein: CFTR Associated Ligand (CAL) PDZ domain, PDB entry 4k6y",14.8 µM (active)
H-RWQDTRL-OH,Ki,"protein: CFTR Associated Ligand (CAL) PDZ domain, PDB entry 4k75",56.2 µM (active)
CNc1nc2c(CC[C@H]3O[C@@H](OC)[C@H](O)[C@@H]3OC)c3nc(N)[nH]c(=O)c3cc2[nH]1,Ki,"protein: tRNA guanine transglycosylase (TGT), PDB entry 4kwo",0.353 µM (active)
Cc1nnc(CNCCN2C(O)c3cccc4cccc(c34)C2O)s1 (stereo not drawn),Ki,"protein: insect beta-N-acetyl-D-hexosaminidase OfHex1, PDB entry 3wmb",4.28 µM (active)
Cc1nnc(CNCCN2C(O)c3cccc4c(N(C)C)ccc(c34)C2O)s1 (stereo not drawn),Ki,"protein: insect beta-N-acetyl-D-hexosaminidase OfHex1, PDB entry 3wmc",0.31 µM (active)
CC(=O)N[C@@H](Cc1ccc(O[P+](O)(O)O)cc1)C(=O)N[C@H](C(=O)N1CCC[C@H]1C(=O)N[C@@H](CCC(=O)O)C(=O)N1CCC[C@H]1C(N)=O)[C@@H](C)O (Ac-[X2]TPEP-NH2),Ki,"protein: E3 ubiquitin-protein ligase CBL, PDB entry 4gpl",1.3 µM (active)
C=C1CS[C@H]([C@H](N)C(=O)O)N=C1C(=O)O,Ki,"protein: AmpC Beta-Lactamase, PDB entry 4okp",2000 µM (active)
N[C@H](C(=O)O)[C@@H]1N=C(C(=O)O)CCS1,Ki,"protein: AmpC Beta-Lactamase, PDB entry 4old",2000 µM (active)
Cc1ccc(NC(=O)c2cccc(C(F)(F)F)c2)cc1-c1ccc2nc(NC3CC3)ncc2c1,Ki,"protein: Mitogen-activated protein kinase 1 (Q103A, C164L mutation), PDB entry 4i5h",0.002 µM (active)
Cc1cccc(Nc2cc(S(O)(O)O)c(N)c3c2C(=O)c2ccccc2C3=O)c1,Ki,"protein: ecto-nucleoside triphosphate diphosphohydrolase 2, RnNTPDase2, PDB entry 4cd1",12.8 µM (active)
CCCCCC(=O)O[C@@H](CO)CO[P+](O)(O)OCC[N+](C)(C)C,Ki,"protein: Avermectin-sensitive glutamate-gated chloride channel GluCl alpha, PDB entry 4tnw",167 µM (active)
O=c1[nH]cnc2c(CN3C[C@H](O)[C@H](O)[C@H]3CO)csc12,Ki,"protein: Inosine-adenosine-guanosine-nucleoside hydrolase, PDB entry 4i73",0.19 µM (active)
same,Ki,"protein: Inosine-adenosine-guanosine-nucleoside hydrolase, PDB entry 4i74",0.19 µM (active)
Nc1ncnc2c(CN3C[C@H](CSCC[C@H](N)C(=O)O)[C@@H](O)C3)c[nH]c12,Ki,"protein: 5'-methylthioadenosine/S-adenosylhomocysteine nucleosidase, PDB entry 4f3k",6.9e-05 µM (active)
Nc1ncnc2c([C@@H]3N[C@H](CO)[C@@H](O)[C@H]3O)c[nH]c12,Ki,"protein: Inosine-adenosine-guanosine-nucleoside hydrolase, PDB entry 4i72",0.0009 µM (active)
Nc1ncnc2c(CN3C[C@H](O)[C@H](O)[C@H]3CO)c[nH]c12,Ki,"protein: Inosine-adenosine-guanosine-nucleoside hydrolase, PDB entry 4i71",0.018 µM (active)
CSCC[C@H](NC(=O)[C@H](C)N)C(=O)N[C@@H](CCCNC(N)N)C(=O)N[C@H](C(=O)O)C(C)C (H-AM[Orn(CH(NH2)2)]V-OH),Ki,"protein: E3 ubiquitin-protein ligase XIAP (C202A, C213G mutation), PDB entry 4j48",2.41 µM (active)
